Only some compounds are listed: those with a hit (about 5% of all), similar ones and a draw of the others.
LmPK inhibitor = inhibitors of Leishmania mexicana pyruvate kinase; Q27686; Potency, µM (highest dose often 57.5 µM), without a hit: at the highest dose activity change, negative = inhibition, actives largely listed as inhibitors; 290,000 compounds, 0.37% hits; purified LmPK, Kinase-Glo ATP luminescence, 1 h; also: potency is read from the fitted curve at half-maximal effect
Target sequence (Q27686 whole entry, looked up): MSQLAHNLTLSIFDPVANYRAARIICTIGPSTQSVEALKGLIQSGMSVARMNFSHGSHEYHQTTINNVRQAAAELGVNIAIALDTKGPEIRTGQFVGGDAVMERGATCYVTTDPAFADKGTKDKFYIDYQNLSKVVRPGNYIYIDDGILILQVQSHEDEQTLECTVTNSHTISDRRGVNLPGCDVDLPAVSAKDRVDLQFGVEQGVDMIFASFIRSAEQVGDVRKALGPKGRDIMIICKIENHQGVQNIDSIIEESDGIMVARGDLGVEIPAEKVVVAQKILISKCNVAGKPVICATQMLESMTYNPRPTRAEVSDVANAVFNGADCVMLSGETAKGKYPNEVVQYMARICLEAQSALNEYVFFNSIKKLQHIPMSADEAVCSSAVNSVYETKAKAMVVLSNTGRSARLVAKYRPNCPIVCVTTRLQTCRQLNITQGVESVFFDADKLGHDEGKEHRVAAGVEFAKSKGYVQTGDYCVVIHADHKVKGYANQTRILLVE
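0.1 nM LmPK, 0.5 mM PEP, 0.1 mM ADP; 50 mM imidazole pH 7.2, 7 mM MgCl2, 50 mM KCl; 1 h RT. Kinase-Glo luminescence readout, normalized to no-enzyme (full inhibition) and uninhibited wells.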
HCMV inh = human cytomegalovirus inhibition; activity change, negative = inhibition, % at 57.5 µM; HFF cells, HCMV-luciferase reporter, 72 h; hits give low values; 410,000 compounds, 4.5% hits; AID 1259415; in the data active = activity change below about -60%; inconclusive = no clear call, values can overlap the other calls; inactive = above about -39%
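Cell-based, HFFs, 1000 cells/well, 16 h 37C; cpds in DMSO + HCMV-luc, MOI 1 PFU/cell; 72 h 37C; OneGlo luminescence after 5 min RT; norm. to buffer vs Salinomycin 10uM.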
Vaccinia mCherry = inhibitors of vaccinia virus infection (mCherry reporter signal). Vaccinia virus mCherry reporter infection, fluorescence. Potency, µM (doses to about 36.5 µM), without a hit: at the highest dose activity change, negative = inhibition, usual class: inhibitors. 310,000 compounds, 0.63% hits. AID 720579; calls by dose curve; tested in A549 cells; also: potency is read from the fitted curve at half-maximal effect; nearly all actives have a fitted effect of over 35% in size
TbPYK inhibitor = inhibitors of Trypanosoma brucei pyruvate kinase. Q57TT1. TbPYK enzyme, Kinase-Glo Plus ATP luminescence, 45 min. Potency, µM (top dose mostly 76.8 µM), inactives show top-dose activity, negative = inhibition, usual class: inhibitors. 410,000 compounds, 0.12% hits. AID 624173; also: potency is read from the fitted curve at half-maximal effect; nearly all actives have a fitted effect of over 50% in size
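Assay buffer: 50 mM TEA pH 7.2, 100 mM KCl, 10 mM MgCl2, 0.05% BSA, 0.01% Tween-20. Pyruvate kinase from T. brucei plus substrate met compound, then ADP (130 uM final). Luminescence was read post 45 min RT.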
VACV Venus inh = inhibitors of vaccinia virus (Venus reporter) | Vaccinia virus Venus reporter expression, fluorescence | Potency, µM (doses to about 36.5 µM), inactives show at the highest dose activity change, negative = inhibition, most hits filed as inhibitors | 330,000 compounds, 0.46% hits; calls by dose curve; tested in A549 cells; also: potency is read from the fitted curve at half-maximal effect; nearly all actives have a fitted effect of over 30% in size
* marks the source's active call; other numbers are inactive results; i = inactive; ? = inconclusive; . = no result given. Unless noted, calls follow the shape of the dose curve; as a rule, active = well fitted curve in the direction sought with a large enough effect; inconclusive = small, poorly fitted or top-dose-only effect, or another doubt; inactive = no such curve, though single readings can be large; an effect the other way counts as inactive or inconclusive. % is scaled to controls: 0 for no effect and ±100 for the full control effect.

SMILES	LmPK inhibitor	HCMV inh	Vaccinia mCherry	TbPYK inhibitor	VACV Venus inh
c1coc(CNc2nc3nonc3nc2NCc2ccco2)c1	2%	-72*	-18%	0%	-25%
COc1cccc(NC(=O)c2nc(S(C)(=O)=O)ncc2Cl)c1	-5%	-103*	?	-3%	?
O=C(c1cc(COc2ccc3ncccc3c2)on1)N1CCCC1	-9%	?	-27%	0%	-28%
COc1ccc(-c2cc(=O)c3ccccc3[nH]2)cc1	-2%	17	18%	0%	-17%
Cc1ccc(Nc2nnc(-c3ccc(C)c(S(=O)(=O)N4CCN(C)CC4)c3)c3ccccc23)cc1	.	-8	?	0%	?
CCCCn1c2nc3ccccc3nc2c2c(=O)n(CC(C)C)cnc21	.	-62*	i	0%	0%
O=C(c1cccc(-c2nnc(-c3ccccc3)o2)c1)N1CCCCCC1	2%	7	.	-4%	.
COc1cccc(C(=O)NCCCc2ccccc2)c1OC	.	101	-3%	-4%	-4%
Cc1[nH]c2ccccc2c1/C=C/C(=O)c1ccncc1	-4%	-18	-25%	1%	-29%
O=C(NC(=S)NC1CCCCC1)c1ccccc1	1%	-98*	i	3%	-12%
Cc1ccc(/C=C/C(=O)c2ccccc(=O)c2O)cc1C	-2%	-66*	?	-10%	-23%
O=C(NCCN=C1NS(=O)(=O)c2ccccc21)c1ccco1	-1%	34	-3%	3%	0%
COc1cccc(CNCc2ccccn2)c1OC	-10%	-61*	?	-2%	?
O=C(NC1CCCCC1)N(Cc1cc2cc3c(cc2[nH]c1=O)OCCO3)C1CCCCC1	0%	-80*	.	-2%	.
S=c1[nH]nc([C@@H]2C[C@H]2c2ccccc2)n1-c1ccccc1Cl	13µM*	-5	.	5µM*	.
CCn1c2ccccc2c2cc(/C=N/n3cnnc3)ccc21	4%	-24	-21%	-3%	?
CCn1c(-c2ccccc2O)n[nH]c1=S	-1%	-1	-15%	?	-8%
COCc1cc(=O)n2[nH]c(SCc3ccccc3)nc2n1	1%	78	.	-1%	-6%
COc1ccc(N(Cc2cccs2)C(=O)c2ccc(C(C)(C)C)cc2)cc1	.	-9	-13%	-4%	-9%
CN(C)c1ccc(CNc2ccc3c(c2)ncn3C)cc1	0%	-102*	.	-30%	.
CC1=C(N2CC2)C(=O)C(CO)=C(N2CC2)C1=O	.	-97*	0.35µM*	2%	0.35µM*
O=C1CC(NS(=O)(=O)c2ccc([N+](=O)[O-])cc2)CN1c1ccc2c(c1)OCCO2 (stereo unspecified)	.	-29	-3%	0%	-17%
Cc1ccc(S(=O)(=O)C(c2ccccc2)c2c(C)noc2C)cc1 (stereo unspecified)	-1%	-72*	-10%	9%	-15%
CC(=O)Nc1ccc(SCC(=O)NNC(=O)CN(C)S(=O)(=O)c2ccc(C)cc2)cc1	.	4	-8%	1%	-2%
CCOc1ccc(CNc2cccc(SC)c2)cc1	3%	-24	-19%	-7%	-5%
CSc1ccc(S(=O)(=O)Nc2ccc3c4c(cccc24)CC3)cc1	0%	-82*	.	-10%	.
Cc1cnccc1NC(=O)c1cccs1	3%	-62*	i	1%	8%
Cc1cccc(C)c1NC(=O)COc1ccccc1C(=O)Nc1ccc(Br)cn1	1%	-65*	-16%	-1%	3%
Cc1onc(-c2c(F)cccc2Cl)c1C(=O)Nc1cc(S(=O)(=O)N2CCCCC2)ccc1O	.	-100*	?	-3%	?
